Screens (PubChem)
In the library only some 9.3% were active in any assay of this set; here they are far more common.
HCV inh: qHTS Assay for Inhibitors of Hepatitis C Virus (HCV); Huh7.5.1 HCVcc-Cre infection, luciferase reporter, 44 h; Potency, µM (highest dose often 41.8 µM), inactives show at the top dose activity change, negative = inhibition, hits mostly inhibitors; 340,000 compounds, 3.4% hits; AID 651820, 2012; note: potency is the fitted concentration of half-maximal effect
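Whole-lifecycle infectious HCVcc-Cre system; cells 1,000/well, compound then virus (~0.5 moi) added 4 h after plating, 44 h culture. Luciferase read 15 sec following 15 min substrate incubation, room temp.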
Vaccinia mCherry: qHTS for Stage-Specific Inhibitors of Vaccinia Orthopoxvirus: mCherry Reporter Primary qHTS; Vaccinia virus mCherry reporter infection, fluorescence; Potency, µM (highest dose often 36.5 µM), inactives show at the top dose activity change, negative = inhibition, hits mostly inhibitors; 310,000 compounds, 0.63% hits; calls by dose curve; tested in A549 cells; note: potency is the fitted concentration of half-maximal effect; nearly all actives have a fitted effect of over 35% in size
Sm TGR block: qHTS Assay for the Inhibitors of Schistosoma Mansoni Peroxiredoxins | Schistosoma mansoni thioredoxin glutathione reductase (TGR), Q962Y6 | purified TGR, DTNB reduction, TNB absorbance 405 nm | Potency, µM (top dose mostly 114 µM), for inactives: at the highest dose activity change, negative = inhibition, hits mostly inhibitors | 360,000 compounds, 3% hits; note: potency is the fitted concentration of half-maximal effect; nearly all actives have a fitted effect of over 60% in size
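First, TGR (20 nM dispensed) and NADPH were mixed with compound. Second, a 15 min room-temperature incubation followed. Third, further NADPH and then DTNB were added to start the reaction. Finally, TNB absorbance was monitored kinetically.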
VACV Venus inh: qHTS for Stage-Specific Inhibitors of Vaccinia Orthopoxvirus: Venus Reporter Primary qHTS; AID 720580, 2013; Potency, µM (series often up to 36.5 µM), for inactives: at the top dose activity change, negative = inhibition, usual class: inhibitors; 330,000 compounds, 0.46% hits; Vaccinia virus Venus reporter expression, fluorescence; calls by dose curve; tested in A549 cells; note: potency is the fitted concentration of half-maximal effect; nearly all actives have a fitted effect of over 30% in size
FMDV inh: High Throughput Screening for Foot and Mouth Disease Virus Antivirals | FMDV antiviral cell-based qHTS | Potency, µM (doses to about 57.9 µM), without a hit: top-dose activity change, negative = inhibition, usual class: inhibitors | 410,000 compounds, 1.2% hits; calls by dose curve; tested in HEK293T cells; note: read-out not given here; potency is the fitted concentration of half-maximal effect; nearly all actives have a fitted effect of over 45% in size
HCMV antiviral: qHTS Assay for inhibitors of the human cytomegalovirus (HCMV); HFF cells, HCMV-luciferase reporter, 72 h; stronger effect = lower value; activity change, negative = inhibition, % at 57.5 µM; 410,000 compounds, 4.5% hits; AID 1259415, 2018; in the data active = activity change below about -60%; inconclusive = no clear call, values can overlap the other calls; inactive = above about -39%
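Luciferase read-out from HCMV-luciferase-infected HFFs (MOI 1 PFU/cell) 72 h post infection at 37C; compounds added after 16 h cell attachment; activity normalized between buffer-only basal and Salinomycin (10uM) inhibitor controls.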
* marks the source's active call; other numbers are inactive results; i = inactive; ? = inconclusive; nt = not tested or not shown; [ ] = another dose, or the depositor's remark. Unless noted, calls come from the whole dose curve; as a rule, active = well fitted curve in the direction sought with a large enough effect; inconclusive = small, poorly fitted or top-dose-only effect, or another doubt; inactive = no such curve, though single readings can be large; an effect the other way counts as inactive or inconclusive. % is set by controls: 0 for no effect and ±100 for the full control effect.

SMILES | HCV inh | Vaccinia mCherry | Sm TGR block | VACV Venus inh | FMDV inh | HCMV antiviral
C/C(=N/Nc1cc(-c2ccccc2)nc(-c2ccccc2)n1)c1ccc(O)cc1 | ? | ? | 2.4% | ? | 5.1% | -65.4*
CN(C)c1oc(/C=C/c2cccs2)nc1S(=O)(=O)c1ccccc1 | ? | -19.0% | 35.5µM* | -12.1% | -4.0% | ?
COC(=O)C1CCN(C(=O)C2CCCCC2)CC1 | 5.01µM* | nt | -1.7% | nt | 13.0% | 96.3
COc1ccc(C(=O)[C@H]2[C@H]3C(=O)N(c4ccc(C)cc4)C(=O)[C@H]3C3C=CC=NN32)cc1 (some centres not stated) | 9.0% | -18.7% | 39.8µM* | -12.1% | 1.9% | ?
c1ccc2nc3c(nc2c1)OCC1CCCCN31 (configuration not stated) | 8.5% | i | -13.9% | -10.5% | -1.6% | 52.4
CCN1CCN(c2cc3c(cc2F)c(=O)c(S(=O)(=O)c2ccc(OC)cc2)cn3CC)CC1 | nt | -2.0% | -3.6% | -4.5% | 14.8% | -12.7
O=C(Nc1cccc(-c2cccc(F)c2)c1)C1CCN(C2CCOCC2)CC1 | 12.6µM* | nt | -0.2% | nt | -14.3% | 0.0
CCc1cccc(-n2nnc(-c3nsc(NC(=O)c4cccc(OC)c4)n3)c2C)c1 | nt | -18.4% | -29.9% | -4.8% | ? | ?
CCOCCCn1c(=N)c(C(=O)NC2CCCC2)cc2c(=O)n3cc(C)ccc3nc21 | nt | 5.7% | 2.8% | -1.1% | -4.8% | 9.5
CN(C)S(=O)(=O)c1cccc(NC(=O)COC(=O)/C=C/c2ccc(Br)o2)c1 | -2.3% | -15.4% | 7.08µM* | -1.0% | -10.8% | -24.6
COc1ccccc1/C=N/NC(=O)c1ccc(NC(=O)c2ccccc2Br)cc1 | ? | -21.7% | 0.1% | -4.5% | -27.0% | -65.9*
Cc1ccccc1CNC(=O)COc1ccccc1 | 5.2% | nt | -3.2% | nt | 42.7% | 17.9
Cc1cn2c(=O)cc(COC(=O)C(C)Oc3ccccc3)nc2s1 (configuration not stated) | nt | -5.2% | 2.3% | -0.3% | -3.0% | 12.1
CCOc1ccc(NC(=O)Nc2cc(C(C)C)ccc2C)cc1 | nt | nt | 9.5% | nt | nt | 3.7
O=C(COc1ccc(-c2nnco2)cc1)Nc1ccc(C(F)(F)F)cc1 | ? | i | 0.4% | -7.5% | -22.6% | -75.2*
CC1CC(OC(=O)c2ccccc2C(=O)c2ccc(Cl)cc2)C(=O)O1 (configuration not stated) | 9.3% | -13.8% | nt | -7.6% | 49.1% | -8.1
Cc1c(OCC(=O)NCC(O)c2ccccc2)ccc2c3c(c(=O)oc12)CCC3 (configuration not stated) | ? | nt | -5.2% | nt | -26.8% | -12.1
CC(=O)n1cc([C@@H]2C=C(C(=O)NCc3ccccc3)O[C@H](OCCCCO)C2)c2ccccc21 | -16.0% | ? | 50.1µM* | -18.0% | -12.6% | -6.7
CC(=O)Nc1cc2oc3ccccc3c2cc1[N+](=O)[O-] | ? | -6.4% | nt | -5.9% | 40.4% | -83.8*
CCCSCCCNC(=O)c1ccc(C)c(NC(=O)C2=C(C)OCCS2)c1 | -16.8% | nt | -9.4% | nt | -2.4% | -20.8
CC1CCN(CCC(=O)Nc2ccc(Br)cc2)CC1 | ? | -18.3% | nt | -13.5% | nt | -67.9*
COc1ccc(C)cc1NC(=O)CSc1nnnn1C1CCCC1 | -13.8% | -15.9% | 8.9% | -18.1% | -7.1% | ?
COc1ccc(-c2cn(-c3ccc(C)cc3C)c(=O)[nH]2)cc1OC | 11.2µM* | ? | 11.2µM* | -8.3% | -17.3% | -30.7
Cc1c(N=C2N=C(NC(=O)c3ccc(F)cc3)c3ccccc32)c(=O)n(-c2ccccc2)n1C | -10.3% | i | 17.2% | -8.0% | 28.2µM* | 67.8
O=C(Nc1ccc(Cl)cc1C(=O)N1CCCCC1)c1ccco1 | 22.5% | 12.6% | 7.7% | 3.1% | -6.7% | 5.4
SMILES | HCV inh | Vaccinia mCherry | Sm TGR block | VACV Venus inh | FMDV inh | HCMV antiviral
CCN1CCN(CCCNC(=O)c2ccc3c(Cl)c4c(nc3c2)CCCC4)CC1 | ? | ? | ? | 12.6µM* | -17.0% | -83.2*
COc1cc(CCCN2C(=O)C(=O)NC[C@@H]2CC2CCCCC2)cc(OC)c1OC | -1.6% | i | -6.5% | -7.4% | 1.4% | 11.5
CC(C)=CCCC(C)CN1CCC(N2CCC(C(=O)N3CCOCC3)CC2)CC1 (configuration not stated) | 0.891µM* | nt | -0.6% | nt | -8.3% | -8.9
CC(=O)Nc1cccc(-c2csc(Nc3ccccn3)n2)c1 | 11.2µM* | -14.1% | -8.1% | -21.9% | nt | -13.9
COc1ccc(C(=O)CSc2nnc(CNc3nc(-c4ccccc4)cs3)n2C)cc1 | -12.9% | nt | 7.5% | -25.5% | 39.8µM* | -10.3
CCC(CC)C(=O)OCC(=O)Nc1cccc(S(=O)(=O)N(C)c2ccccc2)c1 | 17.8% | i | -20.5% | -12.3% | -11.0% | -34.4
COc1oc(C(=O)NC2CCCCC2)c(-c2ccc(Cl)cc2)c1S(=O)(=O)c1ccccc1 | ? | i | nt | -9.1% | 14.2% | -64.2*
Cc1ccc(C)c(N2CCN(C(=O)c3cc(S(=O)(=O)N4CCCCCC4)cn3C)CC2)c1 | nt | ? | -1.2% | -26.9% | 0.0% | 2.4
COc1cccc(N2CCN(c3c4c(nc5ncnn35)CCC4)CC2)c1 | ? | nt | -22.3% | nt | 14.1µM* | -86.1*
CN(N)c1nc2ccccc2nc1C(F)(F)F | -12.1% | 11.0% | 11.8% | -1.0% | -8.0% | -37.0
CCCNC(=O)C1(CC2CC(c3ccccc3)=NO2)CCN(C(=O)c2ccccc2)CC1 (configuration not stated) | 5.0% | -1.9% | -9.5% | -9.3% | -2.2% | 20.2
CCN(CC(=O)NC(C)C)Cc1nc2sc3c(c2c(=O)[nH]1)CCC3 | ? | -0.1% | ? | -9.0% | -12.6% | -2.1
Cc1cccc(CC(Cc2nc3ccccc3[nH]2)c2nc3ccccc3[nH]2)c1 (configuration not stated) | ? | nt | 0.5% | ? | ? | -82.6*
O=C(Nc1cccnc1)Nc1ccccc1Cl | ? | nt | -1.7% | nt | 0.0% | -21.5
CCc1ccc(OCc2nc(-c3ccc(OC)cc3)no2)c(Br)c1 | nt | -14.4% | 4.9% | -18.0% | -0.9% | -31.7
COCCNC(=S)N1CCN(c2nc(-c3cccc(OC)c3)cs2)CC1 | 12.6µM* | ? | -9.1% | -10.4% | -1.0% | -1.1
CCOCCn1c(N2CCCC2)nc2c1c(=O)[nH]c(=O)n2C | 4.8% | nt | ? | nt | -1.5% | 22.0
O=C(Nc1ncn[nH]1)c1cc([N+](=O)[O-])ccc1Cl | 10.1% | nt | -1.2% | nt | -7.7% | -21.6
